Measured values reported in PubChem BioAssay.
Measured potencies and affinities stand elsewhere. Results filed as inconclusive are left out. Active and inactive are the calls of the source. No rule for the calls is given here.

Test: OVCAR-3 cell viability loss – plate reader, dry powder samples, PAX8 inhibitor project, dose response (AID 743044)
Conditions: NIH:OVCAR-3 ovarian cancer cell viability; max activity: at 35 µM, active compounds read low unless noted; series mostly up to 50 µM; activity change, negative = cytotoxicity: at the top concentration
For COc1ccc(S(=O)(=O)Nc2ccc3c(c2)C(=O)N([C@@H](C)CO)C[C@H](C)[C@@H](CN(C)C(=O)Nc2ccc(F)cc2)OCCCC[C@H](C)O3)cc1, the max activity was -15.3% (inactive). With C[C@@H]1CCCCO[C@H](CN(C)S(=O)(=O)c2ccc(F)cc2)[C@H](C)CN([C@@H](C)CO)C(=O)c2cc(NS(=O)(=O)c3ccc(Cl)cc3)ccc2O1 the max activity was -28.2% (inactive). For C[C@H]1CCCCO[C@H](CN(C)C(=O)Nc2cccc3ccccc23)[C@@H](C)CN([C@@H](C)CO)C(=O)c2cc(NS(=O)(=O)c3ccc(Cl)cc3)ccc2O1, the max activity was -25.9% (inactive). With COc1ccccc1C#Cc1ccc2c(c1)O[C@@H](CN(C)Cc1ccncc1)[C@H](C)CN([C@@H](C)CO)S2(=O)=O the max activity was 20.3% [at 8 µM, active compounds read low] (inactive). For C[C@@H]1CCCCO[C@H](CN(C)Cc2ccc(Cl)c(Cl)c2)[C@@H](C)CN([C@@H](C)CO)C(=O)c2cc(NC(=O)Nc3ccccc3)ccc2O1, the max activity was 15.8% [at 0.26 µM, active compounds read low] (inactive). In the case of C[C@H]1CN([C@@H](C)CO)C(=O)Cc2cc(NC(=O)NC3CCCCC3)ccc2O[C@@H]1CN(C)Cc1ccc(-c2ccccc2)cc1, the max activity is reported as 18.6% [at 1 µM, active compounds read low] (inactive). With C[C@H](CO)N1C[C@H](C)[C@@H](CN(C)C(=O)c2ccc3c(c2)OCO3)Oc2cc(C#Cc3ccccc3F)ccc2S1(=O)=O the max activity was -4.28% (inactive). For C[C@H](CO)N1C[C@H](C)[C@@H](CN(C)S(=O)(=O)c2ccc(-c3ccccc3)cc2)OCc2cn(nn2)CCCC1=O, the max activity was -33.1% (inactive).

Test: toxicity toward immortalized ovarian surface epithelium – cell-based, plate reader, dry powder samples, cytotoxicity control for PAX8 inhibitor project, dose response (AID 743045);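 also: 0% = neutral control median and -100% = positive control median; more negative values mean more cell killing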
Conditions: IOSE-T80 ovarian epithelial cells; series mostly up to 35 µM; activity change, negative = cytotoxicity: at the top concentration
With COc1cccc(-c2ccc3c(c2)[C@H]2[C@H](CCN2S(=O)(=O)c2ccccc2F)[C@@H](CO)N3)c1 the “activity change, negative = cytotoxicity” value was -14.4% (inactive). With COc1ccc(S(=O)(=O)Nc2ccc3c(c2)C(=O)N([C@@H](C)CO)C[C@H](C)[C@@H](CN(C)C(=O)Nc2ccc(F)cc2)OCCCC[C@H](C)O3)cc1 the “activity change, negative = cytotoxicity” value was 15.6% (inactive). For C[C@@H]1CCCCO[C@H](CN(C)Cc2ccc(C(F)(F)F)cc2)[C@@H](C)CN([C@@H](C)CO)C(=O)c2cc(NC(=O)Nc3ccc(F)cc3)ccc2O1, the “activity change, negative = cytotoxicity” value was -13.1% (inactive). In the case of C[C@@H]1CCCCO[C@H](CN(C)S(=O)(=O)c2ccc(F)cc2)[C@H](C)CN([C@@H](C)CO)C(=O)c2cc(NS(=O)(=O)c3ccc(Cl)cc3)ccc2O1, the “activity change, negative = cytotoxicity” value is reported as 10% (inactive). With CCCC#Cc1ccc([C@@H]2[C@@H](C#N)N(C(=O)C3CCCCC3)[C@H]2CO)cc1 the “activity change, negative = cytotoxicity” value was 22.6% (inactive). For C[C@H]1CCCCO[C@H](CN(C)C(=O)Nc2cccc3ccccc23)[C@@H](C)CN([C@@H](C)CO)C(=O)c2cc(NS(=O)(=O)c3ccc(Cl)cc3)ccc2O1, the “activity change, negative = cytotoxicity” value was 11.7% (inactive). In the case of COc1ccccc1C#Cc1ccc2c(c1)O[C@@H](CN(C)Cc1ccncc1)[C@H](C)CN([C@@H](C)CO)S2(=O)=O, the “activity change, negative = cytotoxicity” value is reported as 7.02% (inactive). In the case of C[C@@H]1CCCCO[C@H](CN(C)Cc2ccc(Cl)c(Cl)c2)[C@@H](C)CN([C@@H](C)CO)C(=O)c2cc(NC(=O)Nc3ccccc3)ccc2O1, the “activity change, negative = cytotoxicity” value is reported as 15.7% (inactive). In the case of C[C@H]1CN([C@@H](C)CO)C(=O)Cc2cc(NC(=O)NC3CCCCC3)ccc2O[C@@H]1CN(C)Cc1ccc(-c2ccccc2)cc1, the “activity change, negative = cytotoxicity” value is reported as 9.89% (inactive). With C[C@@H]1CN([C@H](C)CO)C(=O)c2cc(NS(=O)(=O)c3ccc(Cl)cc3)ccc2O[C@@H](C)CCCCO[C@H]1CN(C)C(=O)Nc1ccc(C(F)(F)F)cc1 the “activity change, negative = cytotoxicity” value was 36.6% (inactive). With C[C@H](CO)N1C[C@H](C)[C@@H](CN(C)C(=O)c2ccc3c(c2)OCO3)Oc2cc(C#Cc3ccccc3F)ccc2S1(=O)=O the “activity change, negative = cytotoxicity” value was 16% (inactive). For C[C@@H]1CCCCO[C@H](CN(C)C(=O)Nc2cccc3ccccc23)[C@H](C)CN([C@@H](C)CO)C(=O)c2cc(NS(=O)(=O)c3ccc(Cl)cc3)ccc2O1, the “activity change, negative = cytotoxicity” value was 2.83% (inactive). For C[C@@H]1CCCCO[C@@H](CN(C)Cc2ccc(Cl)c(Cl)c2)[C@@H](C)CN([C@@H](C)CO)C(=O)c2cc(NC(=O)Nc3ccccc3)ccc2O1, the “activity change, negative = cytotoxicity” value was 8.04% [at 30 µM] (inactive). In the case of C[C@H](CO)N1C[C@H](C)[C@@H](CN(C)S(=O)(=O)c2ccc(-c3ccccc3)cc2)OCc2cn(nn2)CCCC1=O, the “activity change, negative = cytotoxicity” value is reported as -4.19% (inactive). With C[C@@H]1CN([C@H](C)CO)C(=O)c2cc(NC(=O)Nc3ccc(F)cc3)ccc2O[C@@H](C)CCCCO[C@H]1CN(C)Cc1ccc(C(F)(F)F)cc1 the “activity change, negative = cytotoxicity” value was 9.04% (inactive). In the case of C[C@@H]1CN([C@@H](C)CO)C(=O)Cc2cc(NC(=O)CCCCCC(=O)Nc3ccccc3N)ccc2O[C@@H]1CN(C)Cc1ccc(C(F)(F)F)cc1, the “activity change, negative = cytotoxicity” value is reported as 6.79% (inactive). For COc1ccc(CN(C)C[C@H]2OCCCC[C@H](C)Oc3ccc(NC(=O)Nc4ccc(C(F)(F)F)cc4)cc3C(=O)N([C@H](C)CO)C[C@H]2C)cc1, the “activity change, negative = cytotoxicity” value was -3.34% (inactive). With CN1c2ccc(-c3cccc(C#N)c3)cc2[C@H]2[C@H](CCN2S(=O)(=O)c2ccccc2F)[C@H]1CO the “activity change, negative = cytotoxicity” value was -85.5% (inactive). With C[C@@H]1CCCCO[C@H](CN(C)Cc2ccc(C(F)(F)F)cc2)[C@@H](C)CN([C@@H](C)CO)C(=O)c2cc(NC(=O)Cc3ccccc3)ccc2O1 the “activity change, negative = cytotoxicity” value was -22.3% (inactive). For C[C@@H]1CN([C@H](C)CO)C(=O)c2cc(NC(=O)Nc3ccc(F)cc3)ccc2O[C@@H](C)CCCCO[C@@H]1CN(C)Cc1ccc(C(F)(F)F)cc1, the “activity change, negative = cytotoxicity” value was -13.3% (inactive). In the case of COc1ccccc1C#Cc1ccc2c(c1)O[C@@H](CN(C)Cc1ccncc1)[C@H](C)CN([C@H](C)CO)S2(=O)=O, the “activity change, negative = cytotoxicity” value is reported as 24.8% (inactive). With C[C@@H]1CN([C@H](C)CO)C(=O)c2cc(NS(=O)(=O)c3ccc(F)cc3)ccc2O[C@@H](C)CCCCO[C@@H]1CN(C)Cc1ccccc1 the “activity change, negative = cytotoxicity” value was -8.26% (inactive). In the case of COc1ccc(S(=O)(=O)N(C)C[C@@H]2OCCCC[C@H](C)Oc3ccc(NS(=O)(=O)c4ccccc4)cc3C(=O)N([C@H](C)CO)C[C@H]2C)cc1, the “activity change, negative = cytotoxicity” value is reported as 5.06% (inactive).
